Data reported in PubChem BioAssay (EPA / NIEHS).
Calls of active or inactive are those of the source. How the source made its calls: active means hit-call score of the fitted dose curve at least 0.9, where 1 is the maximum; inactive means score below 0.9.

Tests used:
Settings in all cases: mRNA level, 48 h; actives raise or lower the signal
[1] = read-out: ABC Transporter (ABCB11), ABCB11 (gene 8647); test: LTEA_HepaRG_ABCB11: Life Technologies and Expression Analysis (LTEA) Assay for ABC Transporter (ABCB11) using HepaRG (AID 2283463)
In short: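 HepaRG, 48 h exposure, 8-pt half-log CRC top 100 uM, 0.5% DMSO vehicle, duplicates. Readout: TaqMan qRT-PCR of ABCB11 mRNA, housekeeping-normalized (ACTB/GAPDH/POLR2A). Bidirectional fit vs DMSO baseline.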

[2] = read-out: ABC Transporter (ABCC2), ABCC2 (gene 1244); test: LTEA_HepaRG_ABCC2: Life Technologies and Expression Analysis (LTEA) Assay for ABC Transporter (ABCC2) using HepaRG (AID 2283464)
In short: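 qRT-PCR (TaqMan, Fluidigm array) read-out of ABCC2 mRNA, normalized to three housekeeping genes. Differentiated HepaRG cells were treated 48 h in serum-free induction medium with 8-point half-log series from 100 uM in 0.5% DMSO; curves fitted bidirectionally relative to DMSO.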

[3] = read-out: Broad substrate specificity ATP-binding cassette transporter ABCG2 (Homo sapiens) (UniProt Q9UNQ0); test: LTEA_HepaRG_ABCG2: Life Technologies and Expression Analysis (LTEA) Assay for ABC Transporter (ABCG2) using HepaRG (AID 2283465)
In short: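 HepaRG, 48 h exposure, 8-pt half-log series from 100 uM, 0.5% DMSO vehicle, duplicates. Readout: ABCG2 transcript by qRT-PCR (Fluidigm array), housekeeping-normalized; bidirectional curve fit relative to DMSO baseline.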

[4] = read-out: ATP-citrate lyase (ACLY), ACLY (gene 47); test: LTEA_HepaRG_ACLY: Life Technologies and Expression Analysis (LTEA) Assay for ATP-citrate lyase (ACLY) using HepaRG (AID 2283466)
In short: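 qRT-PCR readout of ACLY transcript after 48 h chemical treatment of HepaRG cells; expression normalized to three housekeeping genes. Eight-point half-log series, highest 100 uM, 0.5% DMSO vehicle. Gain or loss fitted against DMSO baseline.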

[5] = read-out: Peroxisomal acyl-coenzyme A oxidase 1 (ACOX1) gene, ACOX1 (gene 51); test: LTEA_HepaRG_ACOX1: Life Technologies and Expression Analysis (LTEA) Assay for Peroxisomal acyl-coenzyme A oxidase 1 (ACOX1) gene using HepaRG (AID 2283467)
In short: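 HepaRG, 48 h chemical exposure, 8-pt half-log series from 100 uM top, 0.5% DMSO vehicle, duplicates. Readout: ACOX1 mRNA by Fluidigm qRT-PCR, housekeeping-normalized; bidirectional fit vs DMSO baseline.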

[6] = read-out: Alkaline Phosphatase, Placental (ALPP) gene, ALPP (gene 250); test: LTEA_HepaRG_ALPP: Life Technologies and Expression Analysis (LTEA) Assay for Alkaline Phosphatase, Placental (ALPP) gene using HepaRG (AID 2283468)
In short: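 qRT-PCR readout of ALPP mRNA (Fluidigm TaqMan), normalized to ACTB/GAPDH/POLR2A, after 48 h chemical exposure of HepaRG cells; 8-point half-log series, top 100 uM, 0.5% DMSO vehicle. Bidirectional curve fit versus DMSO baseline.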

[7] = read-out: Bcl-2 (BAD) gene, BAD (gene 572); test: LTEA_HepaRG_BAD: Life Technologies and Expression Analysis (LTEA) Assay for Bcl-2 (BAD) gene using HepaRG (AID 2283469)
In short: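 HepaRG, 48 h exposure, 8-pt half-log curve from 100 uM in 0.5% DMSO, duplicates. Readout: TaqMan qRT-PCR for BAD mRNA, housekeeping-normalised (ACTB/GAPDH/POLR2A); gain or loss fitted against DMSO baseline.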

[8] = read-out: Bcl-2 (BAX) gene, BAX (gene 581); test: LTEA_HepaRG_BAX: Life Technologies and Expression Analysis (LTEA) Assay for Bcl-2 (BAX) gene using HepaRG (AID 2283470)
In short: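 Gene expression measured by Fluidigm qRT-PCR with three housekeeping genes for normalisation. HepaRG cells, plated 48 h beforehand, treated 48 h at up to 100 uM (8-point, half-log) in 0.5% DMSO. Bidirectional fitting versus DMSO.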

[9] = read-out: adenosine kinase (ADK) gene, ADK (gene 132); test: LTEA_HepaRG_ADK: Life Technologies and Expression Analysis (LTEA) Assay for adenosine kinase (ADK) gene using HepaRG (AID 2283471)
In short: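 ADK expression quantified by qRT-PCR, normalised to three housekeeping genes, after 48 h exposure of HepaRG cells to eight concentrations (top 100 uM, half-log steps, duplicate, 0.5% DMSO). Up- or down-regulation fitted relative to vehicle.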

[10] = read-out: Alpha-fetoprotein (AFP) gene, AFP (gene 174); test: LTEA_HepaRG_AFP: Life Technologies and Expression Analysis (LTEA) Assay for Alpha-fetoprotein (AFP) gene using HepaRG (AID 2283472)
In short: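 AFP transcript measured by TaqMan qRT-PCR with three housekeeping genes for normalization, after 48 h chemical treatment of HepaRG cells (top 100 uM, half-log steps, 0.5% DMSO). Gain or loss fitted against vehicle.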

[11] = read-out: Apolipoprotein A-V (APOA5) gene, APOA5 (gene 116519); test: LTEA_HepaRG_APOA5: Life Technologies and Expression Analysis (LTEA) Assay for Apolipoprotein A-V (APOA5) gene using HepaRG (AID 2283474)
In short: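 HepaRG, 48 h chemical exposure in serum-free induction medium, 8-pt half-log series (top 100 uM), 0.5% DMSO vehicle, duplicates. Readout: APOA5 mRNA by qRT-PCR, housekeeping-normalized; bidirectional fit vs DMSO baseline.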

[12] = read-out: Apoptosis regulator Bcl-2 (Homo sapiens) (UniProt P10415); test: LTEA_HepaRG_BCL2: Life Technologies and Expression Analysis (LTEA) Assay for Bcl-2 gene using HepaRG (AID 2283475)
In short: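 qRT-PCR of BCL2 transcript, normalized to three housekeeping genes (ACTB, GAPDH, POLR2A), after 48 h chemical exposure of HepaRG cells; concentrations top 100 uM with half-log dilutions, 0.5% DMSO vehicle, duplicates; changes up or down fitted relative to vehicle.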

[13] = read-out: Bcl-2 (BID) gene, BID (gene 637); test: LTEA_HepaRG_BID: Life Technologies and Expression Analysis (LTEA) Assay for Bcl-2 (BID) gene using HepaRG (AID 2283476)
In short: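 Duplicate 48 h treatments of HepaRG cells in serum-free induction medium spanned 100 uM downward in half-log steps, 0.5% DMSO. Transcript change quantified by qRT-PCR against three housekeeping genes, fitted up or down versus DMSO.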

Caspase-3 (Homo sapiens) = Caspase-3 (Homo sapiens) (UniProt P42574); test: LTEA_HepaRG_CASP3: Life Technologies and Expression Analysis (LTEA) Assay for cysteine-aspartic acid protease (CASP3) using HepaRG (AID 2283477)
Chain of Caspase-3 (Homo sapiens) (P42574 whole entry, looked up): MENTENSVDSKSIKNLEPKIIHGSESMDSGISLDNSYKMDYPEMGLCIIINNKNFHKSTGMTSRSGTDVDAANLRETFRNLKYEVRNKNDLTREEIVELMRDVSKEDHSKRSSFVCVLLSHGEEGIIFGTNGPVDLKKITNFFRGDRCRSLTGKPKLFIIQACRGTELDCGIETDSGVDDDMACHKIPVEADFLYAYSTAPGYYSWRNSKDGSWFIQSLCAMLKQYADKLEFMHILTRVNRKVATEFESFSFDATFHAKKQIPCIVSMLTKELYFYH
In short: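 HepaRG, 48 h exposure, 8 conc. (top 100 uM, half-log steps, duplicate), 0.5% DMSO vehicle; qRT-PCR of CASP3 transcript, housekeeping-normalised (ACTB/GAPDH/POLR2A); bidirectional curve fit vs DMSO baseline.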

[14] = read-out: Cytochrome P450 (CYP24A1), CYP24A1 (gene 1591); test: LTEA_HepaRG_CYP24A1: Life Technologies and Expression Analysis (LTEA) Assay for Cytochrome P450 (CYP24A1) using HepaRG (AID 2283478)
In short: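 qRT-PCR read-out: CYP24A1 transcript levels normalized to three housekeeping genes, bidirectional curve fits against 0.5% DMSO baseline. Human HepaRG cells treated 48 h with chemicals at eight concentrations from 100 uM in half-log steps.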

[15] = read-out: cysteine-aspartic acid protease (CASP8), CASP8 (gene 841); test: LTEA_HepaRG_CASP8: Life Technologies and Expression Analysis (LTEA) Assay for cysteine-aspartic acid protease (CASP8) using HepaRG (AID 2283480)
In short: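 qRT-PCR readout of CASP8 mRNA, normalized to three housekeeping genes, after 48 h chemical exposure of HepaRG cells; 8-point half-log series, top 100 uM, 0.5% DMSO vehicle. Bidirectional curve fitting against DMSO baseline.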

[16] = read-out: Cytochrome P450 (CYP2B6), CYP2B6 (gene 1555); test: LTEA_HepaRG_CYP2B6: Life Technologies and Expression Analysis (LTEA) Assay for Cytochrome P450 (CYP2B6) using HepaRG (AID 2283481)
In short: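 Read-out is CYP2B6 mRNA by TaqMan qRT-PCR, normalized to three housekeeping genes and fitted bidirectionally against 0.5% DMSO baseline. Human HepaRG cells received test chemicals for 48 h, top concentration 100 uM, half-log dilutions.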

[17] = read-out: Cytochrome P450 2C19 (Homo sapiens) (UniProt P33261); test: LTEA_HepaRG_CYP2C19: Life Technologies and Expression Analysis (LTEA) Assay for CYP2C19 using HepaRG (AID 2283482)
In short: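 HepaRG, 48 h chemical exposure, 8-pt half-log series from 100 uM in 0.5% DMSO, duplicates. Readout: CYP2C19 mRNA by TaqMan qRT-PCR, housekeeping-normalized. Bidirectional fit vs DMSO baseline; phenobarbital 1mM as induction control.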

BCL2L11 (gene 10018) = test: LTEA_HepaRG_BCL2L11: Life Technologies and Expression Analysis (LTEA) Assay for Bcl-2 (BCL2L11) gene using HepaRG (AID 2283473)
In short: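 HepaRG, 48 h exposure, 8-pt half-log series from 100 uM in 0.5% DMSO, duplicates; qRT-PCR (Fluidigm TaqMan) for BCL2L11, housekeeping-normalized; bidirectional curve fit relative to DMSO baseline.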

[18] = read-out: Cytochrome P450 (CYP1A2), CYP1A2 (gene 1544); test: LTEA_HepaRG_CYP1A2: Life Technologies and Expression Analysis (LTEA) Assay for Cytochrome P450 (CYP1A2) using HepaRG (AID 2283479)
In short: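 HepaRG, 48 h exposure, top 100 uM, half-log 8-pt, 0.5% DMSO vehicle, duplicates. Readout: TaqMan qRT-PCR of CYP1A2 mRNA, housekeeping-normalized (ACTB/GAPDH/POLR2A). Gain/loss fit relative to DMSO baseline.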

Measured: AC50

Chain of Apoptosis regulator Bcl-2 (Homo sapiens) (P10415 whole entry, looked up): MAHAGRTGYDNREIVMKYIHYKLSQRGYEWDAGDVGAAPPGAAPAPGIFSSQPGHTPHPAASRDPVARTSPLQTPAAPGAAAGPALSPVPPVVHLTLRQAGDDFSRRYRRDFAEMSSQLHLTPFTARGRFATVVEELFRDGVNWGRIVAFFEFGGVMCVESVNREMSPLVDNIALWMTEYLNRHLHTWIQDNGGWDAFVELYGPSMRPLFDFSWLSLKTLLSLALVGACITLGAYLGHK
Chain of Broad substrate specificity ATP-binding cassette transporter ABCG2 (Homo sapiens) (Q9UNQ0 whole entry, looked up): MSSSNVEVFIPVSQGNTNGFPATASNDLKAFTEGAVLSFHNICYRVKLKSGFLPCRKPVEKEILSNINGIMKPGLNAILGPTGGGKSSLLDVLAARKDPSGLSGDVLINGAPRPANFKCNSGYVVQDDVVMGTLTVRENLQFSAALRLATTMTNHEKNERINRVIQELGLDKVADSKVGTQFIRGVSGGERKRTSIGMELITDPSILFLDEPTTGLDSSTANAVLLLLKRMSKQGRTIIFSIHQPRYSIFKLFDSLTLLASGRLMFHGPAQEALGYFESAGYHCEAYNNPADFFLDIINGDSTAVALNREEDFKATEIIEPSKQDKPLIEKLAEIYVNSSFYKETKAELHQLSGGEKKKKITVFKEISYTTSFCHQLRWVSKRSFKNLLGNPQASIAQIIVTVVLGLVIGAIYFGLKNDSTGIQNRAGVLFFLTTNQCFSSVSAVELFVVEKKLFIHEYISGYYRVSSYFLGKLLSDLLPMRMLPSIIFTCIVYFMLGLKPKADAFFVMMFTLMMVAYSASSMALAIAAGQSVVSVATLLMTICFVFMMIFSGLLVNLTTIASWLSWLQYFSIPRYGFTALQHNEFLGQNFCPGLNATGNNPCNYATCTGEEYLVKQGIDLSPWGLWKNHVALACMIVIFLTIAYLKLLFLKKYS
Chain of Cytochrome P450 2C19 (Homo sapiens) (P33261 whole entry, looked up): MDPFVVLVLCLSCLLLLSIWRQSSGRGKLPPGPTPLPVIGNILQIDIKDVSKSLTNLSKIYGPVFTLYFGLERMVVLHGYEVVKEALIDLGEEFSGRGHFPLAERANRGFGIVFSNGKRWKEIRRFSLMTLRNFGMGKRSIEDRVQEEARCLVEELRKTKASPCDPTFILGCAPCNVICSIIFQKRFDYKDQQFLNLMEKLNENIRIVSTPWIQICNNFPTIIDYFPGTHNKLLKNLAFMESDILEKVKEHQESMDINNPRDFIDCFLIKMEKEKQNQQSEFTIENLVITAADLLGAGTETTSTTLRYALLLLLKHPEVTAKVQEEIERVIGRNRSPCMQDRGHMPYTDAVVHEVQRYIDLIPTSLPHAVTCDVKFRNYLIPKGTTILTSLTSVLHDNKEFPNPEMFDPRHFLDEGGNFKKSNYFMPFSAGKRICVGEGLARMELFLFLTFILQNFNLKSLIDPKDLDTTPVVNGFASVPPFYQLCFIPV

CCC(C)N(C)C(=O)c1cc2ccccc2c(-c2ccccc2Cl)n1 (configuration not stated)
active: [2] 7.48 µM | [3] 4.44 µM | [10] 31.8 µM | [16] 1.38 µM | [17] 4.31 µM
not listed: BCL2L11 (gene 10018) | [18]
inactive: all other assays above

CC(C)COC(=O)CCCCC(=O)OCC(C)C
not listed: [16] | BCL2L11 (gene 10018) | [18]
inactive: all other assays above

CO[C@@H]1COCC[C@@H]1N[C@@H]1CC[C@@](C(=O)N2CCc3ncc(C(F)(F)F)cc3C2)(C(C)C)C1
not listed: [10] | [11]
inactive: all other assays above

Cc1ccc(C(C)(C)C)c(O)c1
active: [18] 25.6 µM
not listed: [11] | [16] | BCL2L11 (gene 10018)
inactive: all other assays above

NC=O
not listed: [10] | [18]
inactive: all other assays above

Cn1cnc2c1c(=O)[nH]c(=O)n2C
not listed: [14] | [16] | [17] | BCL2L11 (gene 10018) | [18]
inactive: all other assays above

CC(=O)OCC(COC(C)=O)OC(C)=O
not listed: [10]
inactive: all other assays above
